D1 antag – Antagonist of Human D 1 Dopamine Receptor: qHTS. D(1A) dopamine receptor (Homo sapiens), P21728. HEK293 TREx D1 cells, calcium flux, dopamine EC80; stronger effect = lower value. activity change, negative = inhibition, % at 10 µM. 3.2% of 360,000 active; in the data active means activity change below about -30%; further: on the % scale 0 is the no-effect control and ±100 the full control effect
Target sequence (P21728 whole entry, looked up): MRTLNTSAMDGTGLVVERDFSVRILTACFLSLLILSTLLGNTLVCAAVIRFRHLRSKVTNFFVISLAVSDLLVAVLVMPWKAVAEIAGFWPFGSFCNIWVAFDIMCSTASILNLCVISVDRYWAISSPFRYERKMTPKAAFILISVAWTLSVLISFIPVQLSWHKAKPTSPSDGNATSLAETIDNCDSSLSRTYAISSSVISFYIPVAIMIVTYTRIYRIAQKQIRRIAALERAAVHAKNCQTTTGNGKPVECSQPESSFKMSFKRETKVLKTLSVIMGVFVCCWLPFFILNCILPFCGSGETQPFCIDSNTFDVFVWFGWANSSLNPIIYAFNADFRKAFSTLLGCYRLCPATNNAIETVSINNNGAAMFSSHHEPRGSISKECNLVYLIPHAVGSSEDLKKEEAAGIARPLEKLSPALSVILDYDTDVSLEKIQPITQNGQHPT
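Inducible Hek293 Trex D1 cells (tetracycline, overnight, 30 C). Calcium dye 30–90 min RT. Antagonist mode: EC80 dopamine added after 180 s compound read.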
TRHR enhancer – qHTS for Small Molecule Agonists and Allosteric Enhancers of Human TRH Receptor: Primary Screen for Enhancers; Thyrotropin-releasing hormone receptor (Homo sapiens), P34981; TRHR cells, fluo-8 calcium fluorescence, EC20 TRH enhancement; enhancement, % at 2 µM; 0.66% of 360,000 active; in the data active means enhancement above about 30%; further: 0% is about no effect
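Enhancer read-out: after compound pinning and an initial kinetic agonist-mode read, an EC20 of TRH (10 nM final) was injected and fluo-8 calcium signal (Ex 480/Em 530) followed at 1 s/cycle for 100 cycles in TRHR-expressing cells.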
TRHR agonist – qHTS for Small Molecule Agonists and Allosteric Enhancers of Human TRH Receptor: Primary Screen for Agonists; Thyrotropin-releasing hormone receptor (Homo sapiens), P34981; TRHR cells, calcium flux fluo-8, FDSS agonist mode; activation, % at 2 µM; 0.18% of 360,000 active; further: 0% is about no effect
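Read-out: compound-evoked intracellular calcium rise in TRHR cells, fluo-8 dye, kinetic FDSS fluorescence at 1 s/cycle following a 10-cycle baseline. Cells cultured overnight before dye loading (30 min–1.5 h, RT).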
D1 ag – Allosteric Agonists of the Human D1 Dopamine Receptor: qHTS; D(1A) dopamine receptor (Homo sapiens), P21728; HEK293 T-REx D1 cells, calcium flux, agonist mode; activation, % at 2 µM; 1% of 360,000 active; further: 0% is about no effect
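Inducible HEK293 T-REx D1 cells, force-coupled to calcium signalling, were plated at 4000 cells/well with tetracycline and held overnight at 30 C. After no-wash calcium dye loading, compound-evoked calcium rise over 180 s flagged agonists.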
D1 potentiator – Potentiators of Human D1 Dopamine Receptor: qHTS. 0.036% of 360,000 active. HEK293 TREx D1 cells, calcium flux, dopamine EC20 potentiation. potentiation, % at 10 µM. D(1A) dopamine receptor (Homo sapiens), P21728; in the data active means potentiation above about 30%; further: 0% is about no effect
* = called active by the depositor; . = no result given. The list is not random: actives were taken first. Their share in the collection is about 4.7%. Unless noted, no stated cut-off is given here; in the data, active means activation above about 30%; inactive means the rest.

SMILES | D1 antag | TRHR enhancer | TRHR agonist | D1 ag | D1 potentiator
Cc1cccc(NS(=O)(=O)c2ccc3[nH]c(=O)cc(C(=O)OC(C)C(=O)Nc4ccc([N+](=O)[O-])cc4)c3c2)c1 (configuration not stated) | -6 | -3 | -1 | 2 | 0
O=C(N/N=C(\c1ccccc1)c1cccnc1)c1cccc(F)c1 | -41* | -4 | -1 | 2 | -3
NNC(=O)CCC(=O)Nc1ccccc1 | -33* | -8 | -1 | 1 | -7
Cc1noc2ncnc(N3CCCC(C(=O)Nc4cc(F)ccc4F)C3)c12 (configuration not stated) | -24 | 11 | 0 | 15 | -3
Cc1ccc(/C=C/c2nc3ccccc3c(=O)[nH]2)cc1 | -40* | 1 | 1 | 2 | -4
CCc1ccc(NC(=O)CC2C(=O)N(c3ccc(F)cc3)C(=O)N2Cc2ccc(F)cc2)cc1 (configuration not stated) | -31* | -3 | 1 | 1 | -4
CCOC(=O)c1ccccc1NC(=O)CSc1cn(CC(=O)N2CCCCC2)c2ccccc12 | 2 | -9 | 0 | 3 | -2
O=[N+]([O-])c1ccc(/C=N/NC(=S)Nc2ccccc2F)o1 | -53* | -1 | 0 | 3 | -4
O=C(CSc1nnc(-c2ccncc2)n1CCc1ccccc1)N1CCCC1 | 21 | 3 | 0 | 1 | -3
Nc1ccc(-c2c3ccc(=O)cc-3oc3cc(O)ccc23)c(C(=O)O)c1 | 0 | 19 | -1 | 355* | 1
CC1(C)CCCC(C)(C)N1CC(O)COCCOc1ccc(Br)cc1 (configuration not stated) | -6 | -5 | 0 | 39* | -2
O=c1c2cnn(-c3ccc(F)cc3)c2ncn1Cc1ccccc1Cl | 2 | -1 | -1 | 2 | 5
Cc1ccc(C(=O)OCC(=O)c2cc(C)n(CC3CCCO3)c2C)cc1 (configuration not stated) | -5 | 6 | -1 | 7 | -1
COc1ccc(CCNC(=O)C2CCN(S(=O)(=O)c3ccc(OC)c(OC)c3)CC2)cc1OC | -8 | 7 | 0 | 0 | -2
O=C(c1ccc(CS(=O)(=O)c2ccc(Br)cc2)o1)N1CCCCCC1 | -24 | -4 | 3 | 33* | .
Cc1ccccc1NC(=O)COC(=O)c1ccc(CSc2ccc(Cl)cc2)cc1 | -15 | -5 | 0 | 179* | -13
CC1(C)O[C@H]2[C@@H](O1)[C@@H](C(=O)Nc1ccc(F)c(F)c1)O[C@@H]1OC(C)(C)O[C@@H]12 | -1 | 6 | 1 | -2 | -2
CCOC(=O)CC(NC(=O)CCc1c(C)nc2c(c1C)c(=O)n(C)c(=O)n2C)c1ccc(OCC)c(OC)c1 (configuration not stated) | -33* | 6 | 0 | 0 | -4
CN(C)CCNC(=O)c1ccc(Cn2c(SCc3ccc(F)cc3)nc3cccnc32)cc1 | -2 | 21 | -1 | 9 | -4
O=C(Nc1ccc(F)cc1F)c1ccc2c(c1)CCN2S(=O)(=O)c1ccc(Cl)cc1 | 0 | 20 | 3 | 3 | 3
Cc1ccc2c(c1)c1c3n2CCN(C(=O)CCl)C3CCC1 (configuration not stated) | -45* | 1 | 0 | 4 | -5
CCCC(=O)OCCNc1cc(Sc2nccn2C)c2nonc2c1[N+](=O)[O-] | -32* | -11 | 0 | 3 | -9
CC(=O)c1ccc(NC(=S)NC(=O)Cc2ccc(Cl)cc2)cc1 | -1 | -5 | 9 | 41* | 3
CCOc1ccc(CCNC(=O)COC(=O)c2nn(C)c(=O)c3ccccc23)cc1OCC | -6 | 18 | 0 | 1 | -9
CCC(CC)C(=O)Nc1c2c(nn1-c1ccc(F)cc1)CS(=O)(=O)C2 | -91* | 1 | 0 | 2 | -12
SMILES | D1 antag | TRHR enhancer | TRHR agonist | D1 ag | D1 potentiator
Cc1c(NS(=O)(=O)c2ccc3c(c2)n(C)c(=O)n3C)c(=O)n(-c2ccccc2)n1C | 4 | 5 | 0 | 0 | 0
N#CC(C(=O)NC1CCCCC1)c1nc2ccccc2nc1N1CCOCC1 (configuration not stated) | 22 | 4 | 1 | 2 | -1
Cc1ccc(CS(=O)(=O)Cc2ccc(C(=O)NCc3cccnc3)o2)cc1 | -33* | -2 | 0 | 0 | -1
CCOC(=O)Cc1csc(NC(=O)Cc2ccccc2[N+](=O)[O-])n1 | -6 | -1 | -1 | -3 | -8
O=C(CCNS(=O)(=O)c1ccc2c(c1)CCCC(=O)N2)NCc1ccccc1Cl | -16 | -6 | 0 | 0 | 2
COc1ccccc1NC(=O)Cn1c(=O)c(CNc2ccc(C)cc2)cc2cc3c(cc21)OCCO3 | -16 | 3 | 0 | 4 | 4
Cc1cccc(Nc2ncnc3onc(-c4ccc(F)cc4)c23)c1C | 4 | -7 | -2 | 2 | -2
Cc1cccn2c(=O)c3cc(C#N)c(=N)n(CCN4CCOCC4)c3nc12 | 12 | 32* | 0 | 1 | -5
Cc1cccc(N2CCN(C(=O)c3nn(C)c4c3CSc3ccccc3-4)CC2C)c1 (configuration not stated) | -46* | 0 | 0 | 1 | -5
CCCOc1ccc(C(=O)CCC(=O)Nc2ccc(N3CCN(C)CC3)cc2)cc1 | -79* | 2 | 0 | 5 | -20
CCCCCC(=O)Nc1ccc(C2C(=O)c3ccccc3C2=O)cc1 | 12 | -9 | 0 | 0 | 1
O=C(/C=C/c1cccs1)N1CCc2ccccc21 | -36* | 1 | -1 | 1 | -8
O=C(CCC(=O)Nc1cccc2ccccc12)N/N=C/c1ccco1 | 14 | -4 | 0 | -1 | -2
COc1ccc(NC(=O)CSc2nncs2)cc1S(N)(=O)=O | -32* | 1 | 1 | 4 | -2
O=C(COc1ccc(Cl)cc1)N1CCN(C(=O)c2cccs2)CC1 | -61* | 9 | 1 | 6 | -2
COCCCNC(=O)c1c(NC(=O)Cc2coc3cc(C)ccc23)sc2c1CCCC2 | -66* | 3 | 0 | 1 | 0
S=c1[nH]nc(-c2cccnc2)n1-c1ccc2c(c1)OCCO2 | -46* | 2 | 1 | 3 | -2
COc1ccccc1C1CC(c2ccccc2)=NN1S(=O)(=O)c1ccccc1 (configuration not stated) | -34* | -1 | 0 | 4 | 2
CC(=O)c1ccc(OCc2ccc(C(=O)c3ccccc3)cc2)cc1 | -21 | -5 | 0 | 21 | -6
Cc1nc2ccn(Cc3cccnc3)c(=O)c2cc1C(=O)NCc1ccccc1 | -3 | 4 | 0 | 0 | -3
COC(=O)Cn1c(O)c(N=NC(=O)c2ccc3c(c2)OCO3)c2ccccc21 | -35* | -3 | 1 | 0 | 3

Source: PubChem (National Center for Advancing Translational Sciences (NCATS))
